Source: PubChem (several laboratories)
ERa coact pot – enhancers of ERα–SRC-1 coactivator binding, primary screen, biochemical, TR-FRET, ERα LBD, low estradiol; Estrogen receptor (Homo sapiens), P03372; TR-FRET ERalpha-LBD/SRC-Cy5 coactivator binding, 2 h; 100 = basal binding, no effect; coactivator binding (% of control), % at 25.6 µM; hit rate 1.3% among 86,000; AID 639, 2007; in the data active = activity above about 200%;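 also: binding measured in presence of low estradiol as agonist stimulus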
Candida biofilm – clotrimazole potentiators killing Candida biofilms, primary screen, with clotrimazole, Alamar Blue | C. albicans biofilm + clotrimazole | inhibition, % at 6 µM | hit rate 0.14% among 85,000;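 active = inhibition above 20%; inactive = inhibition below 20%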;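 also: preformed 24 hr biofilms exposed to compound for 48 hr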
Smad3 inh – Smad3/FoxH1 peptide binding inhibitors, primary screen, biochemical, TR-FRET | TR-FRET Smad3/Dy647-FoxH1 peptide binding, europium anti-His | inhibition, % at 25 µM | hit rate 0.29% among 88,000;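 active = compounds that reduce the energy-transfer binding signal between the protein and its labelled peptide by more than half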
Target sequence (P84022 whole entry, looked up): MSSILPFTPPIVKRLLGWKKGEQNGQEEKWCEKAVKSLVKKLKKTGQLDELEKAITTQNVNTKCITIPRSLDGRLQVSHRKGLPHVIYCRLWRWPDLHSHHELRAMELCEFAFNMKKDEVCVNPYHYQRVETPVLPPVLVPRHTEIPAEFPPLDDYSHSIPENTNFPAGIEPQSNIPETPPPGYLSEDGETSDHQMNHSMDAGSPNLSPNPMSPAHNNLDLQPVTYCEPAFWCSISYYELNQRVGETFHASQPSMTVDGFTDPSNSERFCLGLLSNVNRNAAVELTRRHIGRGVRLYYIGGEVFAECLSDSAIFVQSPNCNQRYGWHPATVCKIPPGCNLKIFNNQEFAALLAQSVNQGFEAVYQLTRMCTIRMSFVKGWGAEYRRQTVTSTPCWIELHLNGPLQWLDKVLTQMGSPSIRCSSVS
ERb coact inh – inhibitors of ERβ-SRC1 coactivator interaction, primary screen, biochemical, TR-FRET, ERβ LBD, SRC-1 peptide; hit rate 1.3% among 86,000; TR-FRET ER-beta LBD / SRC1-Cy5 peptide binding; receptor agonist-loaded with 1 µM estradiol; inhibition, % at 25.6 µM; Estrogen receptor beta (Homo sapiens), Q92731;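 active = compounds whose percent inhibition of the receptor-coactivator binding signal exceeds about 50% in the single-dose screen, limit read from the data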
ERa SRC1 inh – ERα–SRC-1 coactivator interaction inhibitors, primary screen, biochemical, TR-FRET, ERα LBD, estradiol-bound; hit rate 1.7% among 86,000; inhibition, % at 25.6 µM; Estrogen receptor (Homo sapiens), P03372; TR-FRET ER-alpha LBD / SRC-1 peptide; in the data active = inhibition above about 50%
Large screens that a line does not name were inactive; [ ] = dose if it differs, or a comment. Sampled rows, rich in hits. Any-hit rate of the full collection: about 3.8%.

CC(=O)Cc1nsc(NC(=O)c2ccc(-c3cccc(C(F)(F)F)c3)o2)n1	none
CC1CCCN(C(=O)COC(=O)c2n[nH]c3ccccc23)C1 (centres undefined)	ERa SRC1 inh 57
Cn1c(-c2sc3cc(C(F)(F)F)cnc3c2-c2cccnc2)n[nH]c1=S	none
CCC(=O)N1CCN(c2ccc(NC(=O)COc3ccccc3Cl)cc2)CC1	none
CCOc1ccc2[nH]c(=O)c(CN(Cc3ccc(F)cc3)C(=O)c3ccco3)cc2c1	none
N#Cc1c(N)sc2c1CCCCCC2	none
C[N@@+]1(CCC(=O)c2ccccc2)CC[C@H]2CC[C@H](C2)C1	none (no result: ERa coact pot, Candida biofilm, ERb coact inh, ERa SRC1 inh)
COc1ccc(CCn2c(C)cc(C(=O)CSc3nnnn3-c3ccccc3)c2C)cc1OC	ERa SRC1 inh 65[fluorescence artefact?]
Nc1c(C(=O)NCCN2CCOCC2)c2nc3ccccc3nc2n1-c1ccc2c(c1)OCO2	ERa SRC1 inh 63[fluorescence artefact?]
Cc1cc(C(=O)CSc2nnnn2-c2ccccc2)c(C)n1CCc1ccccc1	none
Cc1cc(=O)oc2c(OS(C)(=O)=O)c(OS(C)(=O)=O)ccc12	none (no result: ERa coact pot, Candida biofilm, ERb coact inh, ERa SRC1 inh)
N#CC1=C(N)OC2=C(CCC/C2=C/c2ccoc2)C1c1ccoc1 (centres undefined)	ERb coact inh 73[fluorescence artefact?], ERa SRC1 inh 74
O=C1c2ccccc2C(=O)N1Cc1nn2c(-c3ccc(Cl)cc3)nnc2s1	ERa coact pot 383[fluorescence artefact?]
COc1ccc(-c2oc(NC(=O)CSc3ncn[nH]3)c(C#N)c2-c2ccc(OC)cc2)cc1	none
CN(C)CN1CSC(=S)N(CN(C)C)C1	none (no result: ERa coact pot, Candida biofilm, ERb coact inh, ERa SRC1 inh)
O=c1[nH]c2cc3c(cc2cc1C(c1nnnn1C1CCCC1)N1CCSCC1)OCCO3 (centres undefined)	ERa coact pot 215[fluorescence artefact?]
COc1ccc(Br)cc1C(=O)Nc1cccc(-c2nnc(-c3ccco3)o2)c1	ERb coact inh 53[fluorescence artefact?], ERa SRC1 inh 69[fluorescence artefact?]
COc1cc2c(cc1O)[C@@H](c1cc(O)c(O)c(OC)c1)[C@](O)(C(=O)O)[C@@H](CO)[C@@H]2O	none (no result: ERa coact pot, Candida biofilm, ERb coact inh, ERa SRC1 inh)
CN=C(N)/N=C(\N)Nc1cc2ccccc2c2ccccc12	none (no result: ERa coact pot, Candida biofilm, ERb coact inh, ERa SRC1 inh)
CCCCOc1ccc(C(=O)NCc2ccccn2)cc1	ERa coact pot 623[fluorescence artefact?]
Cn1c(CCNC(=O)c2ccco2)nc2cc(NC(=O)C3CCCCC3)ccc21	none
CCOC(=O)C1=C(C)OC(N)=C(C#N)C1c1ccoc1 (centres undefined)	none
CCOCCCNc1nc2c([nH]1)c(=O)n(C)c(=O)n2C	none
CC1CCC(O)([C@](C)(C(=O)O)c2ccccc2)CC1 (some centres undefined)	none (no result: ERa coact pot, Candida biofilm, ERb coact inh, ERa SRC1 inh)
COc1cccc(OCc2nnc(SCC(=O)NCc3ccco3)n2C)c1	none
O=C(Nc1ccc(N2CCCCC2)cc1)c1ccc(F)cc1	none
CC(=O)Nc1ccccc1C=C1c2ccccc2-c2ccccc21	none (no result: ERa coact pot, Candida biofilm, ERb coact inh, ERa SRC1 inh)
CCCS(=O)(=O)N1CCC(C(=O)NCCN2CCCC2)CC1	ERb coact inh 81[fluorescence artefact?]
Nc1c(C(=O)NCc2ccc3c(c2)OCO3)c2nc3ccccc3nc2n1CCCN1CCOCC1	none
Cc1cc2nc(-c3cccnc3SCC(=O)NCc3ccco3)[nH]c2cc1C	ERb coact inh 60, ERa SRC1 inh 69[fluorescence artefact?]
NS(=O)(=O)c1cc2c(cc1Cl)N[C@H](Cc1ccccc1)NS2(=O)=O	none (no result: ERa coact pot, Candida biofilm, ERb coact inh, ERa SRC1 inh)
CC(C)c1ccc(NC(=O)CSc2nc3c(c(=O)[nH]2)CCC3)cc1	ERa SRC1 inh 100[fluorescence artefact?]
Nc1nccc(Nc2ccc(S(N)(=O)=O)cc2)n1	none (no result: ERa coact pot, Candida biofilm, ERb coact inh, ERa SRC1 inh)
N[C@@H](CCCCO)C(=O)O	none (no result: ERa coact pot, Candida biofilm, ERb coact inh, ERa SRC1 inh)
Cc1cc(=O)[nH]c(SCC(=O)Nc2ccc(C(=O)O)cc2)n1	none
O=C(CSc1nnc(-c2ccco2)n1Cc1ccccc1)NC(=O)NCc1ccccc1	none
CCC(=O)/C=C1/Sc2ccc(OC)cc2N1CC	ERb coact inh 99[fluorescence artefact?]
CCn1nc(C)c(NC(=O)CSc2nnc(-c3ccco3)n2C)c1C	none
Nc1ccc(-n2c(N)c(C(=O)NCc3ccc4c(c3)OCO4)c3nc4ccccc4nc32)cc1	ERa SRC1 inh 79[fluorescence artefact?]
COc1ccc2nc(-c3ccco3)c(-c3ccco3)nc2c1	ERb coact inh 98.1[fluorescence artefact?], ERa SRC1 inh 97.1[fluorescence artefact?]
c1cncc(-c2nc(-c3ccco3)cs2)c1	ERb coact inh 60[fluorescence artefact?]
CCCCC(=O)Nc1cccc(-c2nnc(-c3ccccc3)o2)c1	none
CCOc1ccccc1-c1nc(-c2ccc(NC(=O)c3ccc(Br)o3)cc2)no1	ERa coact pot 384.3
CCOc1ccc(N(C)S(=O)(=O)c2ccc3[nH]cc(C(=O)NCC4CCCO4)c(=O)c3c2)cc1 (centres undefined)	none
CC(CC(=O)O)(CC(=O)O)c1ccccc1	none (no result: ERa coact pot, Candida biofilm, ERb coact inh, ERa SRC1 inh)
CCN(CCO)C[C@@H]1CCC[C@@H]2CCCC[C@H]21	none (no result: ERa coact pot, Candida biofilm, ERb coact inh, ERa SRC1 inh)
CCOC(=O)c1ccc(NC(=O)CSc2nc(C)cc(=O)[nH]2)cc1	ERb coact inh 84[fluorescence artefact?], ERa SRC1 inh 90
CCCCCCc1nnc(N)s1	none
CC(C)(C)CC(C)(C)c1cc(O)c(O)c(CN2CCCCC2)c1	Smad3 inh 93 (no result: ERa coact pot, Candida biofilm, ERb coact inh, ERa SRC1 inh)
O=C(O)C[C@H](Cc1ccccc1Cl)C(=O)O	none (no result: ERa coact pot, Candida biofilm, ERb coact inh, ERa SRC1 inh)
O=C(O)c1cccc(CN2CCCCC2)c1	none (no result: ERa coact pot, Candida biofilm, ERb coact inh, ERa SRC1 inh)
Cc1cccc(NC(=O)c2cnc3scc(C)n3c2=O)c1	ERa coact pot 336[fluorescence artefact?]
O=C(CSc1nnc(-c2cccnc2)n1-c1ccccc1)Nc1ccc2c(c1)OCO2	ERb coact inh 57
COc1cccc2cc(-c3nc(-c4cccs4)cs3)c(=O)oc12	ERa SRC1 inh 50[fluorescence artefact?]
CCOc1ccccc1-n1nnnc1SCC(=O)NC(=O)NCc1ccco1	ERb coact inh 62, ERa SRC1 inh 77[fluorescence artefact?]
COc1cc2[nH]c(=S)n(C3CCCC3)c(=O)c2cc1OC	none
CCc1nc(SCC(=O)Nc2cccc(C(F)(F)F)c2)c2c(=O)n(C)c(=O)n(C)c2n1	none
NC(=O)c1c(NC(=O)c2cc3ccccc3o2)sc2c1CCC2	ERb coact inh 53.3, ERa SRC1 inh 61.7
Nc1ccc2nc(-c3cc(Cl)c(N)c(Cl)c3)[nH]c2c1	ERa SRC1 inh 95[fluorescence artefact?]
CSc1nnc(-c2sc3cc(C(F)(F)F)cnc3c2-c2ccccn2)n1C	ERa coact pot 347[fluorescence artefact?]
O=C(c1ccc2nc(-c3ccco3)c(-c3ccco3)nc2c1)N1CCN(c2ncccn2)CC1	ERb coact inh 86[fluorescence artefact?], ERa SRC1 inh 76[fluorescence artefact?]
O=C(CSc1cn(CCNC(=O)c2ccccc2)c2ccccc12)NCc1ccco1	Candida biofilm 22
O=[N+]([O-])c1ccc(Cl)c(CNc2ncnc3c2ncn3[C@@H]2CCCCO2)c1	none (no result: ERa coact pot, Candida biofilm, ERb coact inh, ERa SRC1 inh)
Cc1nn(Cc2ccccc2)c(C)c1NC(=O)CSc1nnc(-c2cc(Cl)ccc2O)n1C	ERa SRC1 inh 53 (no result: Candida biofilm)
O=C(Oc1cccc(-c2cnc3ccccc3n2)c1)c1ccco1	ERa coact pot 311
